For ten compounds, growth inhibition results are on record in PubChem BioAssay (NCI).

This is part of a sample that, as a whole, favours compounds with a hit. Of some 79,000 tested, about 15% had one in any assay. Unmarked numbers belong to inactive results. Calls of active or inactive are those of the source. Rule as the data show it: active = growth inhibition above about 70%; inactive = the rest.

Assay [1] is described as follows: NCI Yeast Anticancer Drug Screen. Data for the rad50 strain (AID 155).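 Also: 0% = growth of vehicle-only cultures of the same strain.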 The note with it: S. cerevisiae rad50 strain growth inhibition, hits give high values. The method, boiled down: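 Readout: growth inhibition relative to vehicle-treated cultures. Compound exposure was carried out in a genetically defined yeast strain deficient in DNA damage repair.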
Assay [2] in a line: NCI Yeast Anticancer Drug Screen. Data for the mec2-1 strain (AID 157). The settings on record: S. cerevisiae mec2-1 strain, hits give high values. The method, boiled down: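 Test agents were screened against the mec2-1 yeast strain, with defined DNA repair or cell cycle alteration. Growth was scored as inhibition against vehicle-only controls.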
Assay [3] is described as follows: NCI Yeast Anticancer Drug Screen. Data for the sgs1 mgt1 strain (AID 161).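 Also: 0% = growth of cultures given vehicle only.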 The note with it: S. cerevisiae sgs1 mgt1 strain, hits give high values. The method in brief:
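Inhibition of yeast growth, normalised to vehicle-treated controls, is reported for a strain bearing genetic alterations in DNA damage repair.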

The nature of assay [4]: NCI Yeast Anticancer Drug Screen. Data for the cln2 rad14 strain (AID 165).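 Also: 0% = growth equal to vehicle treated cultures.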 The note with it: S. cerevisiae cln2 rad14 strain, hits give high values. The method, boiled down:
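Growth of compound-exposed yeast (cln2 rad14 genotype) measured and expressed as inhibition relative to vehicle.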

Assay [5] in a line: NCI Yeast Anticancer Drug Screen. Data for the bub3 strain (AID 167). The settings on record: S. cerevisiae bub3 mutant strain, hits give high values. The method, boiled down: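 Readout: yeast growth inhibition, expressed relative to vehicle-only wells. The test organism is a mutant strain from a panel with lesions in DNA repair or checkpoint genes.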
The nature of assay [6]: NCI Yeast Anticancer Drug Screen. Data for the mlh1 rad18 strain (AID 175). The note with it: S. cerevisiae mlh1 rad18 strain growth inhibition, hits give high values. The method, boiled down:
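In this whole-cell yeast screen, a strain with altered DNA damage repair is challenged with compound, and its growth is measured against matched vehicle-treated controls.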

[7] abbreviates: at 5.0 µM (retest, dose inferred, filed as 0.5).
Where [8] appears, read: at 50.0 µM (retest, dose inferred, filed as 5.0).

On to `O=C1OC(c2ccccc2)(c2ccc(-c3ccc(O)cc3)cc2)c2ccccc21` (stereo not given), for which the growth inhibition in assay [1] (setting [7]) is 6%; in assay [1] (setting [8]), 95% (active); in assay [1] (at 50.0 µM) it was 95.6% (active); in assay [2] (setting [7]), 3%; in assay [2] (setting [8]) it was 97% (active); in assay [2] (at 50.0 µM) it was 97.6% (active). Moreover, the growth inhibition in assay [3] (setting [7]) was -1%; in assay [3] (setting [8]) it was 97% (active); in assay [3] (at 50.0 µM), 96.8% (active); in assay [4] (setting [7]), 6%; in assay [4] (setting [8]), 96% (active); in assay [4] (at 50.0 µM), 95.3% (active). Also, the growth inhibition is 8% in assay [5] (setting [7]); 96% (active) in assay [5] (setting [8]); 95.8% (active) in assay [5] (at 50.0 µM); 7% in assay [6] (setting [7]); 96% (active) in assay [6] (setting [8]); 96.7% (active) in assay [6] (at 50.0 µM).

In the case of `O=C(O)CSc1cc2c3ccccc3sc2c2ccccc12`, the growth inhibition in assay [1] (setting [7]) is 16%; in assay [1] (setting [8]), 96% (active); in assay [1] (at 50.0 µM), 96.3% (active); in assay [2] (setting [7]), 14%; in assay [2] (setting [8]), 97% (active); in assay [2] (at 50.0 µM), 97.8% (active). In addition, the growth inhibition in assay [3] (setting [7]) is 11%; in assay [3] (setting [8]), 97% (active); in assay [3] (at 50.0 µM), 98.5% (active); in assay [4] (setting [7]) it was 4%; in assay [4] (setting [8]), 96% (active); in assay [4] (at 50.0 µM), 93.8% (active). Besides, the growth inhibition was 8% in assay [5] (setting [7]); 94% (active) in assay [5] (setting [8]); 79.7% (active) in assay [5] (at 50.0 µM); 12% in assay [6] (setting [7]); 97% (active) in assay [6] (setting [8]); 98.1% (active) in assay [6] (at 50.0 µM).

Regarding `O=C1CCSC(=S)N1c1ccc(Br)c(Cl)c1`, the growth inhibition in assay [1] (setting [7]) was 13%; in assay [1] (setting [8]) it was 94% (active); in assay [1] (at 50.0 µM), 39.8%; in assay [2] (setting [7]) it was 9%; in assay [2] (setting [8]), 94% (active); in assay [2] (at 50.0 µM), 39.4%. Further, the growth inhibition in assay [3] (setting [7]) is 52%; in assay [3] (setting [8]), 99% (active); in assay [3] (at 50.0 µM), 72.3% (active); in assay [4] (setting [7]), -4%; in assay [4] (setting [8]), 79% (active); in assay [4] (at 50.0 µM), 12.7%. The growth inhibition is -4% in assay [5] (setting [7]); 98% (active) in assay [5] (setting [8]); 13.8% in assay [5] (at 50.0 µM); 29% in assay [6] (setting [7]); 99% (active) in assay [6] (setting [8]); 69.5% in assay [6] (at 50.0 µM).

In the case of `CCOC(=O)n1c2ccccc2c(=O)n1CCO`, the growth inhibition in assay [1] (setting [7]) is -23%; in assay [1] (setting [8]) it was -15%; in assay [1] (at 50.0 µM) it was 97.5% (active); in assay [2] (setting [7]), -16%; in assay [2] (setting [8]) it was -19%; in assay [2] (at 50.0 µM), 98.9% (active). Also, the growth inhibition is -19% in assay [3] (setting [7]); -12% in assay [3] (setting [8]); 87.7% (active) in assay [3] (at 50.0 µM); -32% in assay [4] (setting [7]); -18% in assay [4] (setting [8]); 43.2% in assay [4] (at 50.0 µM). The growth inhibition in assay [5] (setting [7]) was -28%; in assay [5] (setting [8]), -11%; in assay [5] (at 50.0 µM), 97.3% (active); in assay [6] (setting [7]), -33%; in assay [6] (setting [8]), -11%; in assay [6] (at 50.0 µM) it was 50%.

Regarding `O=C(Oc1c([N+](=O)[O-])cc(-c2ccc([N+](=O)[O-])cc2)cc1[N+](=O)[O-])c1ccccc1`, the growth inhibition in assay [1] (setting [7]) was 32%; in assay [1] (setting [8]) it was 56%; in assay [1] (at 50.0 µM), 74.7% (active); in assay [2] (setting [7]) it was 86% (active); in assay [2] (setting [8]), 89% (active); in assay [2] (at 50.0 µM) it was 78.1% (active). The growth inhibition in assay [3] (setting [7]) is 80% (active); in assay [3] (setting [8]), 87% (active); in assay [3] (at 50.0 µM), 82.5% (active); in assay [4] (setting [7]), 34%; in assay [4] (setting [8]), 76% (active); in assay [4] (at 50.0 µM), 79.3% (active). Besides, the growth inhibition in assay [5] (setting [7]) was 49%; in assay [5] (setting [8]), 74% (active); in assay [5] (at 50.0 µM) it was 74.3% (active); in assay [6] (setting [7]), 82% (active); in assay [6] (setting [8]) it was 83% (active); in assay [6] (at 50.0 µM), 82.7% (active).

`Cc1cnc(C#N)c(C#N)n1`: the growth inhibition in assay [1] (setting [7]) was 2%; in assay [1] (setting [8]) it was 10%; in assay [1] (at 50.0 µM), 35.6%; in assay [2] (setting [7]) it was -1%; in assay [2] (setting [8]), 8%; in assay [2] (at 50.0 µM) it was 5.9%. Also, the growth inhibition in assay [3] (setting [7]) was 2%; in assay [3] (setting [8]), 7%; in assay [3] (at 50.0 µM), 9.95%; in assay [4] (setting [7]) it was 0%; in assay [4] (setting [8]), 7%; in assay [4] (at 50.0 µM) it was 12.2%. Further, the growth inhibition is -1% in assay [5] (setting [7]); -1% in assay [5] (setting [8]); 13.2% in assay [5] (at 50.0 µM); -3% in assay [6] (setting [7]); 3% in assay [6] (setting [8]); 18.1% in assay [6] (at 50.0 µM).

`COC(=O)CCN1c2ccccc2Sc2ccccc21`: the growth inhibition in assay [1] (setting [7]) was -14%; in assay [1] (setting [8]), 38%; in assay [1] (at 50.0 µM) it was 48.8%; in assay [2] (setting [7]) it was -23%; in assay [2] (setting [8]) it was 21%; in assay [2] (at 50.0 µM) it was 23.1%. The growth inhibition in assay [3] (setting [7]) was -13%; in assay [3] (setting [8]), 30%; in assay [3] (at 50.0 µM), 47.5%; in assay [4] (setting [7]), 31%; in assay [4] (setting [8]) it was 42%; in assay [4] (at 50.0 µM) it was 23.4%. Moreover, the growth inhibition in assay [5] (setting [7]) is 16%; in assay [5] (setting [8]) it was 62%; in assay [5] (at 50.0 µM), 12.1%; in assay [6] (setting [7]), -15%; in assay [6] (setting [8]), 49%; in assay [6] (at 50.0 µM), 64.7%.

As for `[O-][n+]1ccccc1Sc1nc(Sc2cccc[n+]2[O-])nc(Sc2cccc[n+]2[O-])n1`, the growth inhibition in assay [1] (setting [7]) was 98% (active); in assay [1] (setting [8]), 99% (active); in assay [1] (at 50.0 µM), 89.8% (active); in assay [2] (setting [7]), 99% (active); in assay [2] (setting [8]), 99% (active); in assay [2] (at 50.0 µM) it was 91.7% (active). The growth inhibition in assay [3] (setting [7]) was 99% (active); in assay [3] (setting [8]) it was 98% (active); in assay [3] (at 50.0 µM), 92.7% (active); in assay [4] (setting [7]) it was 98% (active); in assay [4] (setting [8]), 98% (active); in assay [4] (at 50.0 µM), 90% (active). Also, the growth inhibition in assay [5] (setting [7]) is 98% (active); in assay [5] (setting [8]) it was 99% (active); in assay [5] (at 50.0 µM), 90.3% (active); in assay [6] (setting [7]), 100% (active); in assay [6] (setting [8]) it was 99% (active); in assay [6] (at 50.0 µM), 88.4% (active).

`Cc1ccc(C)c(N2C(=O)C(=O)c3c(C)ccc(C)c32)c1`: the growth inhibition in assay [1] (setting [7]) is 12%; in assay [1] (setting [8]), 96% (active); in assay [1] (at 50.0 µM) it was 99% (active); in assay [2] (setting [7]), 13%; in assay [2] (setting [8]) it was 66%; in assay [2] (at 50.0 µM), 99% (active). Further, the growth inhibition is 12% in assay [3] (setting [7]); 98% (active) in assay [3] (setting [8]); 97.7% (active) in assay [3] (at 50.0 µM); 27% in assay [4] (setting [7]); 23% in assay [4] (setting [8]); 89.8% (active) in assay [4] (at 50.0 µM). Besides, the growth inhibition in assay [5] (setting [7]) was 8%; in assay [5] (setting [8]), 10%; in assay [5] (at 50.0 µM) it was 97.8% (active); in assay [6] (setting [7]), 14%; in assay [6] (setting [8]) it was 80% (active); in assay [6] (at 50.0 µM) it was 98.8% (active).

For `ClCc1ccc(OCc2ccccc2)c(OCc2ccccc2)c1`, the growth inhibition in assay [1] (setting [7]) is 4%; in assay [1] (setting [8]), 51%; in assay [1] (at 50.0 µM), 79% (active); in assay [2] (setting [7]), 2%; in assay [2] (setting [8]), 67%; in assay [2] (at 50.0 µM) it was 62.3%. For the same compound, the growth inhibition in assay [3] (setting [7]) is 4%; in assay [3] (setting [8]), 87% (active); in assay [3] (at 50.0 µM) it was 89.2% (active); in assay [4] (setting [7]) it was 0%; in assay [4] (setting [8]), 48%; in assay [4] (at 50.0 µM), 82.3% (active). Also, the growth inhibition in assay [5] (setting [7]) was 6%; in assay [5] (setting [8]), 77% (active); in assay [5] (at 50.0 µM), 87.2% (active); in assay [6] (setting [7]), 17%; in assay [6] (setting [8]), 87% (active); in assay [6] (at 50.0 µM), 94.2% (active).
